Measured values as given in PMC7862700, “An all-to-all approach to the identification of sequence-specific readers for epigenetic DNA modifications on cytosine”.

What was measured:
Experiment in all cases: DAPPL (digital affinity profiling via proximity ligation, sequencing); 10 mM Tris-HCl pH 7.5, 50 mM NaCl, 1 mM DTT, 4% glycerol, room temperature, 30 min; GST-TFs on glutathione beads, 16-mer random dsDNA library, 0.1% formaldehyde crosslink after washing; high values mean tight binding
FLI1 = biological target: T1, FLI1 (Homo sapiens, UniProt Q01543 1-452); details: protein: recombinant; tags: N-terminal GST; dsDNA, one strand shown
T1 sequence: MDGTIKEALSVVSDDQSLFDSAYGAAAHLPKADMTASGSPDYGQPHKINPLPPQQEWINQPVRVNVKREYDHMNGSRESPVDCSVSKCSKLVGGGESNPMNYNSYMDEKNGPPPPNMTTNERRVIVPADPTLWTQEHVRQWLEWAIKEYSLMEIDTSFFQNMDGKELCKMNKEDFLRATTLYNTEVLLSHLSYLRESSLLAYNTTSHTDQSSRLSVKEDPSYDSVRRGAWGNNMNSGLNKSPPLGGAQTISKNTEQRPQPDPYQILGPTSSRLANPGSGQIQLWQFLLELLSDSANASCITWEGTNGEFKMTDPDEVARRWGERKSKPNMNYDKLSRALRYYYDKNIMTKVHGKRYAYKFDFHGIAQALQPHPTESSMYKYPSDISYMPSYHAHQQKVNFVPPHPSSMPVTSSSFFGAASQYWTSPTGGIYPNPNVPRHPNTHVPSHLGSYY
In short: (§1)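 Each value of binding signal is a hexamer's read frequency for a factor divided by the same hexamer's frequency in the tag-only sample. Barcoded, bead-captured GST fusions of human transcription factors made in yeast were pooled with that sample and incubated with 200 nmole of a random double-stranded 16-mer DNA library in Tris/NaCl/DTT/glycerol buffer at room temperature for 30 min. Washing, 0.1% formaldehyde crosslinking, proximity ligation, PCR and Illumina NextSeq500 sequencing followed.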

ELK1 = biological target: T2, ELK1 (Homo sapiens, UniProt P19419 1-428); details: protein: recombinant; tags: N-terminal GST; dsDNA, one strand shown
T2 sequence: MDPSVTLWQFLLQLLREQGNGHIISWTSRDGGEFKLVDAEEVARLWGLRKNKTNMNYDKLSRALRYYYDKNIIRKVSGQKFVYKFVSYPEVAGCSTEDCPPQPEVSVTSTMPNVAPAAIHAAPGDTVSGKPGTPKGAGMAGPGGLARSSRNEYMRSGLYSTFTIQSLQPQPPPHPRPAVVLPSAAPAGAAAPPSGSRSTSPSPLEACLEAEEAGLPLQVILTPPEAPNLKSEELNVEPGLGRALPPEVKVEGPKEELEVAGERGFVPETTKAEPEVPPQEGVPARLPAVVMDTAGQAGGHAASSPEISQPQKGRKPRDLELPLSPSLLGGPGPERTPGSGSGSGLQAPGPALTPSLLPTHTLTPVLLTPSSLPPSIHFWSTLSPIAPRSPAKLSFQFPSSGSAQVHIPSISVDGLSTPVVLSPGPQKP
In short: as §1

GABPA = biological target: T3, GABPA (Homo sapiens, UniProt Q06546 1-454); details: protein: recombinant; tags: N-terminal GST; dsDNA, one strand shown
T3 sequence: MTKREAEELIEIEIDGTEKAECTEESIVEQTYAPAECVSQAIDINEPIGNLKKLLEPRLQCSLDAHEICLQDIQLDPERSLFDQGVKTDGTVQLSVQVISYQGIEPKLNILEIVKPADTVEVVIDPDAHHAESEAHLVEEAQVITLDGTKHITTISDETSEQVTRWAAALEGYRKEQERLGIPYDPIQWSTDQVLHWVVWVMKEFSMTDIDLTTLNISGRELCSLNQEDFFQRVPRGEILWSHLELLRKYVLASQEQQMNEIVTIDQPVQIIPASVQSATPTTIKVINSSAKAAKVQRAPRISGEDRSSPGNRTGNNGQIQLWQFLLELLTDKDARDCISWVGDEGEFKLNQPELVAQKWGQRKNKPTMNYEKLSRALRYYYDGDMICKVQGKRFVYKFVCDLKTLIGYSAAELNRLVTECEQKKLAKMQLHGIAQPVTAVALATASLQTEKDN
In short: as §1

ERG = biological target: T4, ERG (Homo sapiens, UniProt P11308 1-479); details: protein: recombinant; tags: N-terminal GST; dsDNA, one strand shown
T4 sequence: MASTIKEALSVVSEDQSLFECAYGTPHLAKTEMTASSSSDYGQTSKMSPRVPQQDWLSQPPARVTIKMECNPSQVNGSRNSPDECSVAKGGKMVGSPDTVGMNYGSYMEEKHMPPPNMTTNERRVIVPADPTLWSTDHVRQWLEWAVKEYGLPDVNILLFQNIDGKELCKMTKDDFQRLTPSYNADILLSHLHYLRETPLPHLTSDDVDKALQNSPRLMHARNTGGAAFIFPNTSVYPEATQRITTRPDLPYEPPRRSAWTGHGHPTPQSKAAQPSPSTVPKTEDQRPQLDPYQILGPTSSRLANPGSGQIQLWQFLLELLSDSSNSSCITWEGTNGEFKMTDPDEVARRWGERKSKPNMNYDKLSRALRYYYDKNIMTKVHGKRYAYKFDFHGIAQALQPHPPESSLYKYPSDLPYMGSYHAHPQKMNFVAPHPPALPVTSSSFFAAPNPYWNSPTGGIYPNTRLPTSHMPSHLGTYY
In short: as §1

ELF1 = ELF1 (Homo sapiens, UniProt P32519 1-619); details: protein: recombinant; tags: N-terminal GST; dsDNA, one strand shown
Chain of ELF1 (P32519 whole entry): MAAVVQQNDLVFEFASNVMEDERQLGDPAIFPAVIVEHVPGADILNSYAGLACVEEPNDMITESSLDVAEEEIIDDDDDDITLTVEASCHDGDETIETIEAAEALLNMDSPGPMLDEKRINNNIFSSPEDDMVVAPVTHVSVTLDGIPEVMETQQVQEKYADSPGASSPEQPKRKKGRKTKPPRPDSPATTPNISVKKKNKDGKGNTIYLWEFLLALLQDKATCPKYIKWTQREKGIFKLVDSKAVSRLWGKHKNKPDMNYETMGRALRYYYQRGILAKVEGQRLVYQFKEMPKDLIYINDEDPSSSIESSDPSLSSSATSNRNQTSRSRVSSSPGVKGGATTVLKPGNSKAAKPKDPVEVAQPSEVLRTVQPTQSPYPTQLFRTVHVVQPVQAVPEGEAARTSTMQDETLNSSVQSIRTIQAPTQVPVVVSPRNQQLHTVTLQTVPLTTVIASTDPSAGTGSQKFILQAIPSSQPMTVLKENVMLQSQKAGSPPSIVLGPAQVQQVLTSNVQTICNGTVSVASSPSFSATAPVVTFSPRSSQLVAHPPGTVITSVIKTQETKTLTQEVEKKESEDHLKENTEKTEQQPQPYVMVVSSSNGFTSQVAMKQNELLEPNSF
In short: as §1

EHF = biological target: T5, EHF (Homo sapiens, UniProt Q9NZC4 1-300); details: protein: recombinant; tags: N-terminal GST; dsDNA, one strand shown
T5 sequence: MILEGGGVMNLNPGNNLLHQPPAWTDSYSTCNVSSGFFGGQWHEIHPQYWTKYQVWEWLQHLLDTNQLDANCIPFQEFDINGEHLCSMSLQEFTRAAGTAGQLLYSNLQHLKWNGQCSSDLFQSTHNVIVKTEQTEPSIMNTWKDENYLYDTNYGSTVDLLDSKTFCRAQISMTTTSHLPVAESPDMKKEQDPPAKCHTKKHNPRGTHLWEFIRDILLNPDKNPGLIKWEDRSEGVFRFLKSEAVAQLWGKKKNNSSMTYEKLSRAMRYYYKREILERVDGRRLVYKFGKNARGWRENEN
In short: as §1

SPI1 = SPI1 (Homo sapiens, UniProt P17947 1-270); details: protein: recombinant; tags: N-terminal GST; dsDNA, one strand shown
In short: as §1

SPIB = SPIB (Homo sapiens, UniProt Q01892 1-262); details: protein: recombinant; tags: N-terminal GST; dsDNA, one strand shown
Chain of SPIB (Q01892 whole entry): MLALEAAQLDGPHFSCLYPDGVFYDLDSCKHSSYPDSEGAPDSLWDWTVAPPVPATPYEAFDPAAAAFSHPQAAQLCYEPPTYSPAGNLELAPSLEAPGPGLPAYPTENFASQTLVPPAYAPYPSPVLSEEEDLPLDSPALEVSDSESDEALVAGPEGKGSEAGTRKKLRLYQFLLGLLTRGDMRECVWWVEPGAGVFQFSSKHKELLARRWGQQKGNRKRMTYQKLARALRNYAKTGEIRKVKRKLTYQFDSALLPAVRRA
In short: as §1

ELK3 = biological target: T6, ELK3 (Homo sapiens, UniProt P41970 1-407); details: protein: recombinant; tags: N-terminal GST; dsDNA, one strand shown
T6 sequence: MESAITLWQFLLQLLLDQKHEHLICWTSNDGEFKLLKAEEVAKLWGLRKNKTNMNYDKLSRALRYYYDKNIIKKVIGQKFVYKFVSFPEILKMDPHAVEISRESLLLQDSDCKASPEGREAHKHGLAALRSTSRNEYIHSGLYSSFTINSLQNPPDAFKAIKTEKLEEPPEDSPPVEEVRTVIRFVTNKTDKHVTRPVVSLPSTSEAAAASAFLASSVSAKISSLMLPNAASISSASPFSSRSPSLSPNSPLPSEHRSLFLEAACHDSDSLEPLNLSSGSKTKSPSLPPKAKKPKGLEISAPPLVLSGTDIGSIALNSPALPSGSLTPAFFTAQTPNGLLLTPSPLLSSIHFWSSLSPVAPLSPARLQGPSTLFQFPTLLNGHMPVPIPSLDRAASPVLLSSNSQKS
In short: as §1

FEV = biological target: T7, FEV (Homo sapiens, UniProt Q99581 1-238); details: protein: recombinant; tags: N-terminal GST; dsDNA, one strand shown
T7 sequence: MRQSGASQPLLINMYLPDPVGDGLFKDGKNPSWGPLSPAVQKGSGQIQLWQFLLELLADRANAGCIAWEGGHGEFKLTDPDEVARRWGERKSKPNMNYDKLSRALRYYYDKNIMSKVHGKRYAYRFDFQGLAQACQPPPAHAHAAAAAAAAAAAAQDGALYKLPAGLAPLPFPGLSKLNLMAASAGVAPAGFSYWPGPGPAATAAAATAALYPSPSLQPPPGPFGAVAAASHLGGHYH
In short: as §1

ETV5 = ETV5 (Homo sapiens, UniProt P41161 1-510); details: protein: recombinant; tags: N-terminal GST; dsDNA, one strand shown
Chain of ETV5 (P41161 whole entry): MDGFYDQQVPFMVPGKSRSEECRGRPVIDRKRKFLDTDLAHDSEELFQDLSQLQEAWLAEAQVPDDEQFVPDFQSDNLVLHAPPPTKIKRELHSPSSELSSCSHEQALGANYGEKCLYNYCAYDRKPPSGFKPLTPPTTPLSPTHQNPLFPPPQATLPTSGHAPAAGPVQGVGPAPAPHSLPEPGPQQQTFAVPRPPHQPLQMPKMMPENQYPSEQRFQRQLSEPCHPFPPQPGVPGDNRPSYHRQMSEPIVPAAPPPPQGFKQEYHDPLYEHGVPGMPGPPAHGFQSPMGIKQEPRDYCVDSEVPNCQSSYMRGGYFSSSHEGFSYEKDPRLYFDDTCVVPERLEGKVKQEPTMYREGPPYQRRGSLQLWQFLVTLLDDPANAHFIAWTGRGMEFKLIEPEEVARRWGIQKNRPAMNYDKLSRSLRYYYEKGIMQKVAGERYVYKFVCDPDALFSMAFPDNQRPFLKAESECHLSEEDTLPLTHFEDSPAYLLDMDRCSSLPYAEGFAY
In short: as §1

HSF1 = HSF1 (Homo sapiens, UniProt Q00613 1-529); details: protein: recombinant; tags: N-terminal GST; chain copies: 3; dsDNA, one strand shown
Chain of HSF1 (Q00613 whole entry): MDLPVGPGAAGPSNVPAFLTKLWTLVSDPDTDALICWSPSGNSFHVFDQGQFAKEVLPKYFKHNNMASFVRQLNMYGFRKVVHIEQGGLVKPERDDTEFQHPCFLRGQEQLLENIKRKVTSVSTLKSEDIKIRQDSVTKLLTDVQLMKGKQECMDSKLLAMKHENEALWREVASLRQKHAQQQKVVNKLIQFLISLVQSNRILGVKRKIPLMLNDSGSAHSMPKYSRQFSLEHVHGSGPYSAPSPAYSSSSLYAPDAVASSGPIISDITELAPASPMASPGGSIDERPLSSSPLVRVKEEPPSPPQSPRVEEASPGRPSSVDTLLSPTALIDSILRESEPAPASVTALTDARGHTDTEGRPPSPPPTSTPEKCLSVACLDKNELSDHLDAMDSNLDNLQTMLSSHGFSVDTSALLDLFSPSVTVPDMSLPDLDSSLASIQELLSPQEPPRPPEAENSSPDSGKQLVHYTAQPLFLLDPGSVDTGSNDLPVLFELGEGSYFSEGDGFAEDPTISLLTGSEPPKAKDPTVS
In short: as §1

SPIC = biological target: T8, SPIC (Homo sapiens, UniProt Q8N5J4 1-248); details: protein: recombinant; tags: N-terminal GST; dsDNA, one strand shown
T8 sequence: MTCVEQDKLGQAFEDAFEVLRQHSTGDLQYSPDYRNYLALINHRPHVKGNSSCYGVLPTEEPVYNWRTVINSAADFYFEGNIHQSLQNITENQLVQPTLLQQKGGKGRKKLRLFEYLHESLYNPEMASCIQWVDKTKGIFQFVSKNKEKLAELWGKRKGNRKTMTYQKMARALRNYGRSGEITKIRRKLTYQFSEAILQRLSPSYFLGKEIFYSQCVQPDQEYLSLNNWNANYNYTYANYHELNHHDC
In short: as §1

ELF4 = ELF4 (Homo sapiens, UniProt Q99607 1-663); details: protein: recombinant; tags: N-terminal GST; dsDNA, one strand shown
Chain of ELF4 (Q99607 whole entry): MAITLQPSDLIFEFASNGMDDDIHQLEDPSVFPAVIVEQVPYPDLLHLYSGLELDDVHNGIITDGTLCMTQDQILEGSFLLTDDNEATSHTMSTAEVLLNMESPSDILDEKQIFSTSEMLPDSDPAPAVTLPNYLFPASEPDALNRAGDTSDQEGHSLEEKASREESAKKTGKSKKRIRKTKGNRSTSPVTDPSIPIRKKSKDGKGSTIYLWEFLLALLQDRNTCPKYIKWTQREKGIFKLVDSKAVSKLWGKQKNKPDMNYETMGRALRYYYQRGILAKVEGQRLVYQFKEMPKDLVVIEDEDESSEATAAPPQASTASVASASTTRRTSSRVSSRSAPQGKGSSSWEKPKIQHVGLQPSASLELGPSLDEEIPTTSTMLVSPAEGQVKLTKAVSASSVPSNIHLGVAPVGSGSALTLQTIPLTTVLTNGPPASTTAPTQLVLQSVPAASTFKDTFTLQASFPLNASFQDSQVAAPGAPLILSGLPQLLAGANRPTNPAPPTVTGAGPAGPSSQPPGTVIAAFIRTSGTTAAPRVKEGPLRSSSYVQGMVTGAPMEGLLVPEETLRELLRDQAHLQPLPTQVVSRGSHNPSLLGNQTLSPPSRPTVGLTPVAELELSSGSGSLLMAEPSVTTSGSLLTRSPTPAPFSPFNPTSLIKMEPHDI
In short: as §1

ELK4 = biological target: T9, ELK4 (Homo sapiens, UniProt P28324-2 1-405); details: protein: recombinant; tags: N-terminal GST; dsDNA, one strand shown
T9 sequence: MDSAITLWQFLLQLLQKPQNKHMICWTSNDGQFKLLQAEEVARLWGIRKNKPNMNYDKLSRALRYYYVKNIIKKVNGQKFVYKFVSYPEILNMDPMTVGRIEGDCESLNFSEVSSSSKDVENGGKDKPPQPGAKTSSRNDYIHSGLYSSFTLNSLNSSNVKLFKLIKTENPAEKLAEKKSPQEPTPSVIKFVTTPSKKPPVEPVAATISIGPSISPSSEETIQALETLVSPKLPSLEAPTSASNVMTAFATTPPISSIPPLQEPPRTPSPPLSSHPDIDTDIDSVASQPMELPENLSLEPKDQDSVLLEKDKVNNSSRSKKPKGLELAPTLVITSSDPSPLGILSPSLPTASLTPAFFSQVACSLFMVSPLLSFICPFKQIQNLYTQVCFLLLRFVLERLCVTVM
In short: as §1

ETV2 = biological target: T10, ETV2 (Homo sapiens, UniProt O00321 1-342); details: protein: recombinant; tags: N-terminal GST; dsDNA, one strand shown
T10 sequence: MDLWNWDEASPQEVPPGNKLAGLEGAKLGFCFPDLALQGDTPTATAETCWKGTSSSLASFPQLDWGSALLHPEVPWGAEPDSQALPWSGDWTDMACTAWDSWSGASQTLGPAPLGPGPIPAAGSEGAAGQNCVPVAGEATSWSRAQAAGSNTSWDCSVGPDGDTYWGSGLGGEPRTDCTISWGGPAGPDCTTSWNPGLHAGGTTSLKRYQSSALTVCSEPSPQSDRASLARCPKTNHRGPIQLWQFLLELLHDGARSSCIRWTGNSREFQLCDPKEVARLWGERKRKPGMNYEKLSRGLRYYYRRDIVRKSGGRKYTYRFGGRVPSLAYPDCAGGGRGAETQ
In short: as §1

ELF3 = biological target: T11, ELF3 (Homo sapiens, UniProt P78545 1-371); details: protein: recombinant; tags: N-terminal GST; dsDNA, one strand shown
T11 sequence: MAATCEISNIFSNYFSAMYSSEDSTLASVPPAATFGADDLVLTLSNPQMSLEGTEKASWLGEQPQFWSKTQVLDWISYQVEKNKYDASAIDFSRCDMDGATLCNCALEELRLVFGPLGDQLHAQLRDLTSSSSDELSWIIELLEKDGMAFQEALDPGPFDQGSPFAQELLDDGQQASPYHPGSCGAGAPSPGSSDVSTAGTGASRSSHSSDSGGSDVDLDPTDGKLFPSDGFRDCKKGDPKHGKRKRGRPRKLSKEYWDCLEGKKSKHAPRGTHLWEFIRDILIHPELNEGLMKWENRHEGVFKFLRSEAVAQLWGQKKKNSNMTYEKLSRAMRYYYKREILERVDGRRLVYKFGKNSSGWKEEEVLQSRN
In short: as §1

CRX = CRX (Homo sapiens, UniProt O43186 1-299); details: protein: recombinant; tags: N-terminal GST; dsDNA, one strand shown
Chain of CRX (O43186 whole entry): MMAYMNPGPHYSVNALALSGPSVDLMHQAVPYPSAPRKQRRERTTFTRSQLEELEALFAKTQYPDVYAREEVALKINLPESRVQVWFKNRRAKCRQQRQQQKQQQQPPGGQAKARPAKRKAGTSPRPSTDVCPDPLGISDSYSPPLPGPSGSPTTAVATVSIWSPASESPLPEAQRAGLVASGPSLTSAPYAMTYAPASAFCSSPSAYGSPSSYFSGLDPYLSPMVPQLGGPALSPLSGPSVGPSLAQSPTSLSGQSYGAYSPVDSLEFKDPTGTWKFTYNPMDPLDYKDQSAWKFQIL
In short: as §1

ETV1 = ETV1 (Homo sapiens, UniProt P50549 1-477); details: protein: recombinant; tags: N-terminal GST; dsDNA, one strand shown
Chain of ETV1 (P50549 whole entry): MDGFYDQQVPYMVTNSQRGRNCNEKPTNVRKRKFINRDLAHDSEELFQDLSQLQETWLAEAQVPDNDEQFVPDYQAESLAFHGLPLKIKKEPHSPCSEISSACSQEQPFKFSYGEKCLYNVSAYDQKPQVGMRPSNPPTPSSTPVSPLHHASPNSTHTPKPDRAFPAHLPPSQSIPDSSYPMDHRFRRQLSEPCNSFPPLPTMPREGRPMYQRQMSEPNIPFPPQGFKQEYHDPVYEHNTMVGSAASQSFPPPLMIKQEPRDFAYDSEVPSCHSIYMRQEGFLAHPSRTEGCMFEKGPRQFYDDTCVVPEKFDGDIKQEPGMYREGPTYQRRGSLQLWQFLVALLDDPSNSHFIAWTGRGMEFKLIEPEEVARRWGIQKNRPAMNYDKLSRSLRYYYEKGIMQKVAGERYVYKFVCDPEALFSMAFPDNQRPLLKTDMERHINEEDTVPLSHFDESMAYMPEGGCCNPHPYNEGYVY
In short: as §1

TTTATA
binding signal (FLI1): 1.32 fold enrichment (6-mer frequency, TF over GST control) | binding signal (ELK1): 1.27 fold enrichment (6-mer frequency, TF over GST control) | binding signal (GABPA): 1.36 fold enrichment (6-mer frequency, TF over GST control) | binding signal (ERG): 1.29 fold enrichment (6-mer frequency, TF over GST control) | binding signal (ELF1): 1.23 fold enrichment (6-mer frequency, TF over GST control) | binding signal (EHF): 1.4 fold enrichment (6-mer frequency, TF over GST control) | binding signal (SPI1): 1.34 fold enrichment (6-mer frequency, TF over GST control) | binding signal (SPIB): 1.33 fold enrichment (6-mer frequency, TF over GST control) | binding signal (ELK3): 1.28 fold enrichment (6-mer frequency, TF over GST control) | binding signal (FEV): 1.28 fold enrichment (6-mer frequency, TF over GST control) | binding signal (ETV5): 1.24 fold enrichment (6-mer frequency, TF over GST control) | binding signal (HSF1): 1.54 fold enrichment (6-mer frequency, TF over GST control) | binding signal (SPIC): 1.37 fold enrichment (6-mer frequency, TF over GST control) | binding signal (ELF4): 1.36 fold enrichment (6-mer frequency, TF over GST control) | binding signal (ELK4): 1.37 fold enrichment (6-mer frequency, TF over GST control) | binding signal (ETV2): 1.26 fold enrichment (6-mer frequency, TF over GST control) | binding signal (ELF3): 1.36 fold enrichment (6-mer frequency, TF over GST control) | binding signal (CRX): 2.05 fold enrichment (6-mer frequency, TF over GST control) | binding signal (ETV1): 1.31 fold enrichment (6-mer frequency, TF over GST control)
